Assay results from PubChem BioAssay (NCATS).
“And” between values parts separate entries of the source, which are not always exact repeats. Equal entries are not always repeated. Results filed as inconclusive are left out. The source made the active and inactive calls. Unless noted, the call rests on the fitted dose curve; in most records, active means well fitted curve in the direction sought with a large enough effect; inconclusive means small, poorly fitted or top-dose-only effect, or another doubt; inactive means no such curve, though single readings can be large; an effect the other way counts as inactive or inconclusive.

Tests used:
[1] = biological target: Mitogen-activated protein kinase 10 (Mus musculus) (UniProt Q61831); assay: JNK3 AlphaScreen Assay (AID 530; active means well fitted curve in either direction with a large enough effect, not every such curve was filed as active;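 further: kinase came from lysate of stimulated human HepG2 cells; signal reports phosphorylation of biotinylated GST-cJun 1-79 at Ser73 with 10 µM ATP; on the % scale 0 is the no-effect control and ±100 the full control effect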)
Procedure, shortened: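 Inhibitors reduce antibody binding to phosphorylated biotin-cJun, lowering AlphaScreen luminescence. Lysates from HepG2 cells pre-activated by IL-1beta plus TNF-alpha supplied JNK3; compounds were titrated.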

[2] = Cell Viability - Mesenchymal (AID 546);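 further: cells exposed to compound for 40 hours before reading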
Procedure, shortened: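 Normal human renal glomerulus-derived kidney mesenchymal cells, 1000 per well in complete medium, were treated with compounds for 40 hr at 37 °C. Viability was read as intracellular ATP by CellTiter-Glo luminescence; AC50 values came from Hill-equation fits of qHTS concentration-response data.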

[3] = Cellular Toxicity (caspase-3) Jurkat (AID 655); conditions: Jurkat caspase-3 activation, luminescence; caspase-3 activation: at 92.2 µM (top of the series), DMSO = 0%, tamoxifen = 100%;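 further: cells exposed to compound for 16 h at 37 °C before reading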; further: potency means the concentration at half of the fitted maximal effect
Procedure, shortened: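 Jurkat cells (5000/well) in complete medium exposed 16 h at 37 C; caspase-3/7 activity read by Caspase-Glo luminescence after 20 min at room temperature. Normalized to DMSO and 100 uM tamoxifen; AC50 from Hill fits.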

[4] = Cellular Toxicity (caspase-3) SHSY5Y (AID 657)
Procedure, shortened: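 SH-SY5Y human neuroblastoma cells, 1500/well, exposed to compound for 16 hours at 37 °C in complete medium. Caspase-3/7 activity read by Caspase-Glo luminescence after 1 hr at room temperature, normalized to DMSO and 10 uM staurosporine; AC50 from Hill fit.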

[5] = Cellular Toxicity (caspase-3) SK-N-SH (AID 661);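 further: 0% = DMSO basal and 100% = 10 µM staurosporine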
Procedure, shortened: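 Human SK-N-SH neuroblastoma cells, 1500/well, were exposed to compounds for 16 hours at 37 °C. Caspase-Glo 3/7 luminescence was normalized to DMSO (basal) and 10 uM staurosporine (100%), and AC50 came from a Hill fit.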

[6] = Cellular Toxicity (caspase-3) Hek293 (AID 664); conditions: HEK293 caspase-3 activation, DMSO = 0%, 100 µM tamoxifen = 100%; at 92.2 µM (top of the series);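 further: cells exposed to compound for 16 h at 37 °C before readout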
Procedure, shortened: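 HEK293 cells in complete medium treated 16 h at 37 °C, then Caspase-Glo 3/7 luminescence read after 20 min at room temperature. Normalized to DMSO and 100 uM tamoxifen; AC50 from Hill fit of concentration-response.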

[7] = Cellular Toxicity (caspase-3) NIH 3T3 (AID 666);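 further: caspase signal read after 16 h compound exposure; 0% = DMSO basal and 100% = 100 µM tamoxifen stimulation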
Procedure, shortened: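 Mouse NIH 3T3 fibroblasts (1000/well) treated 16 h at 37 C; caspase-3/7 activity measured by Caspase-Glo 3/7 luminescence after 20 min. Normalized to DMSO and 100 uM tamoxifen; AC50 from Hill fits.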

[8] = MultiTox-Fluor Cytotoxicity Assay - LYMP1-001 - Dead Cells (AID 946)
Procedure, shortened: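 Cytotoxicity as increased dead-cell protease fluorescence (bis-AAF-R110, 485/520 nm), read 60 min after MultiTox-Fluor reagent. Human lymphoblastoid line exposed 16 h; Hill-fitted AC50, with DMSO as 0% and 15 uM tetraoctylammonium bromide as 100%.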

[9] = Cell Viability - LYMP2-002 (AID 977);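 further: plate controls were DMSO only for no effect and 92 µM tetraoctylammonium bromide for full effect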
Procedure, shortened: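 Luminescent ATP readout (CellTiter-Glo, 30 min room temperature) after 24 h compound exposure at 37 C of a human lymphoblastoid line, 2500 cells/well. AC50 values derived by standard Hill fitting of qHTS concentration-response data.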

[10] = Cell Viability - LYMP2-008 (AID 980); further: nearly all actives have a fitted effect of over 60% in size; further: potency means the concentration at half of the fitted maximal effect
Procedure, shortened: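 LYMP2-008 lymphoblastoid cells (2500/well) plated 5 h, then treated 24 h at 37 C in complete medium. Viability read as intracellular ATP by CellTiter-Glo luminescence after 30 min at room temperature; AC50 from Hill fits.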

[11] = qHTS assay for small molecule activators of the p53 signaling pathway (AID 651743; active means well fitted activation curve with a large enough effect in the signal ratio, not every such curve was filed as active; the % refers to the signal ratio; further: % of control where 0% means no effect); conditions: HCT-116 p53RE-bla, beta-lactamase FRET ratio, 16 h; activation: hits give high values
Procedure, shortened: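 Cell-based beta-lactamase reporter (p53 response elements, HCT-116 background). After a 5-hour preincubation, cells received compound for 16 hours at 37 C; substrate development ran 2 hours at room temperature.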

[12] = biological target: Tumor necrosis factor (Homo sapiens) (UniProt P01375); assay: qHTS assay to identify small molecules that stimulate Tumor Necrosis Factor-alpha (TNF-alpha) secretion (AID 651757; active means well fitted curve in the direction sought with a large enough effect in the signal ratio; the % refers to the signal ratio; further: 0% is about no effect)
Tumor necrosis factor (Homo sapiens), sequence (P01375 whole entry, looked up): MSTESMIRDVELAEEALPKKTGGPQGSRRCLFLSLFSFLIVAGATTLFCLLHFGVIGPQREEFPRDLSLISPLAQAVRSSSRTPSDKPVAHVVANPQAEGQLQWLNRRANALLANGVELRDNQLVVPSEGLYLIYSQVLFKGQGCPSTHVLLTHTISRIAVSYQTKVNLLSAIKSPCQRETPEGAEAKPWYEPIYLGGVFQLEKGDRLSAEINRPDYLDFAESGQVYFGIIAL
Procedure, shortened: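 THP-1 cells (3000/well) exposed to compounds 17 hrs at 37 C. Secreted TNF-alpha detected by HTRF with cryptate- and XL665-labeled anti-TNF-alpha antibodies after 3 hr at room temperature.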

[13] = qHTS assay for small molecule antagonists of the retinoid-related orphan receptor gamma (ROR-gamma) signaling pathway - cell viability counter screen (AID 720652; active means well fitted curve in the direction sought with a large enough effect in the repeat runs; an effect the other way counts as inactive or inconclusive;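 further: CHO reporter cells with doxycycline-induced ROR-gamma expression; compound exposure lasted 16 hr before ATP read; on the % scale 0 is the no-effect control and ±100 the full control effect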)
Procedure, shortened: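 CHO cells carrying TET-inducible ROR and RORE-luciferase reporter, plated 5 hr, then dosed with compound plus doxycycline. After 16 hr at 37 C, viability read as intracellular ATP by CellTiter-Glo luminescence.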

[14] = qHTS assay for cell viability of the p53RE-bla HCT-116 cell line (AID 743292); further: on the % scale 0 is the no-effect control and ±100 the full control effect; nearly all actives have a fitted effect of over 55% in size
Procedure, shortened: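 Compound-exposed HCT-116 (p53RE-bla) cells, 4,000 per well, were kept 16 h at 37 C following a 5 h preincubation. Cell number was estimated from total ATP by CellTiter-Glo luminescence read after 30 min at room temperature.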

[15] = Cellular Toxicity (caspase-3) HepG2 (AID 654);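 further: cells exposed to compound for 16 hours before reading; 0% = DMSO alone and 100% = caspase signal from 100 µM tamoxifen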
Procedure, shortened: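 HepG2 cells (1500/well) were treated 16 h at 37 °C in complete medium, then caspase 3/7 activity was read by Caspase-Glo luminescence. Data were normalized to DMSO and 100 uM tamoxifen; AC50 came from Hill-equation fits of qHTS concentration-response.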

[16] = Cell Viability - LYMP2-009 (AID 968);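 further: 0% = DMSO alone and the full-kill end = tetraoctylammonium bromide at 92 µM; nearly all actives have a fitted effect of over 55% in size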
[17] = Cell Viability - LYMP2-019 (AID 973);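 further: 0% = DMSO alone and full effect = 92 µM tetraoctylammonium bromide; nearly all actives have a fitted effect of over 55% in size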
Procedure, shortened: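 Human lymphoblastoid LYMP2-019 cells (2500/well) preincubated 5 h at 37 C, then treated 24 h at 37 C in complete medium. Viability by CellTiter-Glo ATP luminescence after 30 min at room temperature; AC50 from Hill fits.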

[18] = Cell Viability - LYMP2-023 (AID 975);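 further: cellular ATP measured by luciferase luminescence as viability proxy; cells exposed to compound for 24 hours at 37 °C; plate controls were DMSO only for no effect and 92 µM tetraoctylammonium bromide control for full effect; nearly all actives have a fitted effect of over 55% in size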
Procedure, shortened: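 LYMP2-023 human lymphoblastoid cells, 2500/well, preincubated 5 hr at 37 C, then compound-treated 24 hr at 37 C in complete medium. CellTiter-Glo luminescence (ATP) after 30 min at room temperature; AC50 from Hill-equation fits; tetraoctylammonium bromide positive control.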

[19] = Cell Viability - LYMP2-024 (AID 988);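 further: plate controls were DMSO only for no effect and 92 µM tetraoctylammonium bromide for full effect; nearly all actives have a fitted effect of over 60% in size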
Procedure, shortened: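 Human lymphoblastoid LYMP2-024 cells (2500/well) rested 5 hr, then treated with compound for 24 hr at 37 C in complete medium. Viability was measured as intracellular ATP by CellTiter-Glo luminescence. AC50 values came from Hill-equation fits.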

[20] = qHTS assay for small molecule agonists of the antioxidant response element (ARE) signaling pathway measured by Nrf2-dependant transcriptional activity (AID 720636; active means well fitted curve in the direction sought with a large enough effect in the repeat runs; an effect the other way counts as inactive or inconclusive;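 further: HepG2 cells with an ARE-driven luciferase reporter; % of control where 0% means no effect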)
Procedure, shortened: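 Attachment 6 hr at 37 C, then compound versus DMSO vehicle for 16 hr in ARE-luc HepG2 cells (1% dialyzed FBS); luminescence recorded 30 min after ONE-Glo addition at room temperature.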

Nc1cccc2ccccc12
active: Potency [3] 25.1 µM | caspase-3 activation [6] 156% | Potency [10] 39.8 µM
inactive: Potency [1] | Potency [2] | outcome [4] | Potency [5] | Potency [7] | outcome [8] | Potency [9] | activation [11] -3.1% | outcome [12] | Potency [13] | Potency [14]

C=CC(=O)OCCN(C)C
inactive: Potency [1] | Potency [2] | outcome [15] | caspase-3 activation [3] 1.53% | outcome [4] | caspase-3 activation [6] -0.126% | Potency [7] | Potency [16] | Potency [17] | Potency [18] | Potency [9] | Potency [10] | Potency [19] | activation [11] 0.0499% | outcome [12] | Potency [20] | Potency [13] | Potency [14]

ClCCOCCCl
inactive: Potency [1] | outcome [15] | caspase-3 activation [3] -0.264% | Potency [7] | outcome [8] | Potency [16] | Potency [17] | Potency [18] | Potency [9] | Potency [10] | activation [11] -1.88% | outcome [12] | Potency [20] | Potency [13] | Potency [14]

COC(=O)Nc1cccc(OC(=O)Nc2cccc(C)c2)c1
inactive: Potency [1] | Potency [2] | outcome [15] | caspase-3 activation [3] 1.17% | outcome [4] | Potency [5] | Potency [7] | outcome [8] | Potency [16] | Potency [17] | Potency [10] | Potency [19] | activation [11] -2.65% | outcome [12] | Potency [13] | Potency [14]

Nc1ncc([N+](=O)[O-])s1
inactive: Potency [1] | Potency [2] | outcome [15] | caspase-3 activation [3] -1.21% | outcome [4] | Potency [5] | caspase-3 activation [6] -1.64% | Potency [7] | outcome [8] | Potency [16] | Potency [17] | Potency [18] | Potency [10] | Potency [19] | activation [11] -4.14% | outcome [12] | Potency [13] | Potency [14]

CC(C)(Cl)Cl
inactive: Potency [1] | Potency [2] | outcome [15] | caspase-3 activation [3] -0.572% | Potency [5] | caspase-3 activation [6] 0.825% | outcome [8] | Potency [18] | Potency [10] | Potency [19] | activation [11] -1.59% | outcome [12] | Potency [13] | Potency [14]

CCN(CC)CCO
inactive: Potency [1] | outcome [15] | caspase-3 activation [3] 2.76% | outcome [4] | Potency [5] | Potency [7] | outcome [8] | Potency [16] | Potency [17] | Potency [18] | Potency [9] | Potency [19] | activation [11] 0.771% | outcome [12] | Potency [20] | Potency [13]

C=CCBr
inactive: Potency [1] | Potency [2] | outcome [15] | caspase-3 activation [3] -0.133% | outcome [4] | Potency [5] | caspase-3 activation [6] 1.99% | Potency [7] | outcome [8] | Potency [16] | Potency [9] | Potency [10] | activation [11] -2.4% | outcome [12] | Potency [13] | Potency [14]

Nc1cc(Cl)cc(C(=O)O)c1Cl
inactive: Potency [1] | Potency [2] | outcome [15] | caspase-3 activation [3] -0.545% | Potency [5] | caspase-3 activation [6] -1.19% | Potency [17] | Potency [18] | Potency [9] | Potency [10] | Potency [19] | activation [11] -3.99% and 3.61% | outcome [12] | Potency [20] | Potency [13] | Potency [14]

C/C=C/C=O
inactive: Potency [1] | Potency [2] | outcome [15] | caspase-3 activation [3] 0.559% | outcome [4] | Potency [5] | caspase-3 activation [6] -1.23% | Potency [7] | outcome [8] | Potency [16] | Potency [18] | Potency [9] | Potency [10] | Potency [19] | Potency [20] | Potency [14]

NNC(N)=S
inactive: Potency [1] | Potency [2] | outcome [15] | caspase-3 activation [3] 0.589% | outcome [4] | Potency [5] | caspase-3 activation [6] 0.435% | Potency [7] | outcome [8] | Potency [16] | Potency [17] | Potency [18] | Potency [10] | Potency [19] | activation [11] -3.14% | Potency [20] | Potency [13] | Potency [14]

Cc1ccc(N)cc1N
inactive: Potency [1] | Potency [2] | outcome [15] | caspase-3 activation [3] -0.424% | outcome [4] | caspase-3 activation [6] 0.128% | Potency [7] | outcome [8] | Potency [16] | Potency [9] | Potency [10] | Potency [19] | activation [11] -3.51% and -0.675% | Potency [20] | Potency [14]

COc1ccccc1N
inactive: Potency [1] | Potency [2] | outcome [15] | caspase-3 activation [3] 5.87% | outcome [4] | Potency [5] | Potency [7] | outcome [8] | Potency [18] | Potency [19] | outcome [12] | Potency [20] | Potency [13]

O=C(O)C(Cl)Br (stereo unspecified)
inactive: Potency [1] | Potency [2] | outcome [15] | caspase-3 activation [3] -0.427% | outcome [4] | Potency [5] | caspase-3 activation [6] 0.0973% | outcome [8] | Potency [18] | Potency [9] | Potency [10] | Potency [19] | activation [11] 0.485% | outcome [12] | Potency [20] | Potency [13] | Potency [14]

c1ccc(C2CO2)cc1 (stereo unspecified)
inactive: Potency [1] | Potency [2] | outcome [15] | caspase-3 activation [3] 1.66% | outcome [4] | Potency [5] | caspase-3 activation [6] -0.153% | Potency [7] | outcome [8] | Potency [16] | Potency [17] | Potency [19] | activation [11] -1.82% | outcome [12] | Potency [20] | Potency [13] | Potency [14]

ClC(Cl)c1ccccc1
inactive: Potency [1] | Potency [2] | outcome [15] | caspase-3 activation [3] 2.34% | outcome [4] | Potency [5] | caspase-3 activation [6] 0.485% | Potency [7] | outcome [8] | Potency [16] | Potency [17] | Potency [18] | Potency [9] | Potency [10] | Potency [19] | Potency [13] | Potency [14]
